ALR inh: inhibitors of human sulfhydryl oxidase ALR; P55789; inhibition, % (concentration not given with the values); 290,000 compounds, 3.8% hits; purified ALR, DTT oxidation, H2O2 HRP-luminol luminescence;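 active means mean replicate inhibition above about 79%, with every replicate also reaching it, limit read from the data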
HDAC3 inhib: inhibitors of human histone deacetylase 3. O15379. recombinant HDAC3, fluorogenic peptide/trypsin coupled, fluorescence. inhibition, % at 8.3 µM. 320,000 compounds, 0.15% hits; in the data active means inhibition above about 26%, passing the limit was not always enough
Target sequence (O15379 whole entry, looked up): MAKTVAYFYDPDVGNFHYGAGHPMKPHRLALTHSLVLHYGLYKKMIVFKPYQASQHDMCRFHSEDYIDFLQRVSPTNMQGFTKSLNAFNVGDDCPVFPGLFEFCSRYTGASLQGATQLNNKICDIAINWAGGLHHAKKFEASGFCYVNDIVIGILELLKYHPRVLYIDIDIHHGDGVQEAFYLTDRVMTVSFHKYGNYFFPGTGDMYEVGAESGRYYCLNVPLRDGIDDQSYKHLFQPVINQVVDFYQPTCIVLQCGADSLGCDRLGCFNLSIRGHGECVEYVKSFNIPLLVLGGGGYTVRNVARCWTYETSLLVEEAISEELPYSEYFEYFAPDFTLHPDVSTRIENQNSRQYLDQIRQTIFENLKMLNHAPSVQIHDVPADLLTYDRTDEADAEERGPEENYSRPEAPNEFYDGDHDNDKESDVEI
Rce1 inhib: inhibitors of yeast Ras-converting enzyme. 290,000 compounds, 0.27% hits. calls only. AID 2563. yeast membranes, quenched prenylated peptide cleavage fluorescence;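 active means fall in fluorescence gain of 50% or more versus controls, with final raw signal at or below 3038400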
Rtt109 Vps75: inhibitors of Candida albicans Rtt109/Vps75 histone acetyltransferase | inhibition, % at 34.9 µM | 330,000 compounds, 0.16% hits | purified Rtt109/Vps75, ThioGlo CoA-SH fluorescence, 4 h | AID 540336 | Q5AAJ8;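 active means inhibition of at least 50% in every replicate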
Target sequence (Q5AAJ8 whole entry, looked up): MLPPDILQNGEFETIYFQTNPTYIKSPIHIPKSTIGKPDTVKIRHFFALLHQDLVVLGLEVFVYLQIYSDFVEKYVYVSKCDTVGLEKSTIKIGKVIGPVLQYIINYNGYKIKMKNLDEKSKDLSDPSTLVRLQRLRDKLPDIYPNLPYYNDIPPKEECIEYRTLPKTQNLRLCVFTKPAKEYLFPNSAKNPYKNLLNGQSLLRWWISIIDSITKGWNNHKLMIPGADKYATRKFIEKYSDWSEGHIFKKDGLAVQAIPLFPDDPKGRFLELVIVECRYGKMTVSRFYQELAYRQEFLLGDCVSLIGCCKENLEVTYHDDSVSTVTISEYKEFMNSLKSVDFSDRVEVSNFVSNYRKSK
Efflux pump mplx: antifungal efflux pump inhibition, Nile Red retention | S. cerevisiae Candida pump triplex | inhibition, % at 10 µM | 330,000 compounds, 0.44% hits | AID 485275;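 active means plate passing quality check with inhibition over a set limit, or well fluorescence over plate mean plus 4 SD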;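 further: Nile Red retained in pooled yeast measured as flow cytometry median fluorescence; higher means more Nile Red kept so more efflux inhibition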
GRK2 inh: human GRK2 inhibition via aptamer displacement | inhibition of aptamer binding, % at 10 µM | 330,000 compounds, 0.59% hits | bead flow cytometry, FAM-aptamer displacement from GRK2;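 active means inhibition of aptamer binding above 40%, roughly 3 SD of noise, on plates passing a quality check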;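 further: median bead fluorescence of bound FAM aptamer so fluorescent compounds give negative values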
Yeast cmpd fluor: counter-screen for efflux pump inhibitors: compound fluorescence; S. cerevisiae AD/pABC3, flow cytometry; 1,700 compounds, 4% hits; shares compounds with Efflux pump mplx; fluorescence ratio to DMSO, % at 10 µM;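 active means fluorescence ratio to DMSO above its plate's cutoff, the plate mean ratio plus 5 SD, cut at about 210% in these data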;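 further: unstained yeast with no Nile Red so the signal is compound autofluorescence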
CaMdr1 efflux inh: Candida Mdr1 efflux pump inhibition | shares compounds with Efflux pump mplx | S. cerevisiae AD/CaMDR1, Nile Red efflux, flow cytometry | inhibition, % at 10 µM | 1,700 compounds, 1% hits | AID 588518; in the data active means inhibition above about 26%;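 further: higher means more Nile Red retained so more efflux inhibition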
CaCdr2 efflux inh: Candida Cdr2 efflux pump inhibition; shares compounds with Efflux pump mplx; Nile Red retention ratio vs DMSO, % at 10 µM; 1,700 compounds, 4% hits; S. cerevisiae AD/CaCDR2, Nile Red retention, flow cytometry; AID 588520; in the data active means Nile Red retention ratio vs DMSO above about 190%;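 further: higher ratio means more blocking of Cdr2 efflux of the dye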
Cdr1 pump inh: Candida Cdr1 efflux pump inhibition | S. cerevisiae AD/CaCDR1, Nile Red efflux, flow cytometry | inhibition, % at 10 µM | 1,700 compounds, 1% hits | AID 588522 | shares compounds with Efflux pump mplx;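 active means inhibition above the screen-wide mean plus twice its standard deviation, cut at about 32% in these data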
Large screens that a line does not name were inactive (follow-up assays come after a bar, where shown). A selection: hits, their analogues and other compounds. The true share with any hit is near 4.5%.

CC(=O)Nc1ccccc1OCC(=O)NCC(F)(F)F	Efflux pump mplx 0.6 | Yeast cmpd fluor inactive | CaMdr1 efflux inh inactive | CaCdr2 efflux inh inactive | Cdr1 pump inh inactive
COc1ccccc1NC(=O)c1ccccc1NC(=O)c1cc(Cl)ccc1NC(=O)c1ccco1	Efflux pump mplx 0.5 | Yeast cmpd fluor inactive | CaMdr1 efflux inh inactive | CaCdr2 efflux inh inactive | Cdr1 pump inh inactive
CC(C)C[C@H](NC(=O)c1nc[nH]c1C(=O)N(C)Cc1ccccc1)C(=O)OC(C)(C)C	HDAC3 inhib inconclusive, Efflux pump mplx 0.9 | Yeast cmpd fluor inactive | CaMdr1 efflux inh inactive | CaCdr2 efflux inh inactive | Cdr1 pump inh inactive
CCN(CC)CCC=C(c1cccs1)c1cccs1	none (no result: ALR inh, HDAC3 inhib, Rce1 inhib, Efflux pump mplx, GRK2 inh)
COC(=O)c1nn(-c2ccccc2)c(=O)cc1Sc1ccc(Cl)cc1	Efflux pump mplx 0.6 | Yeast cmpd fluor inactive | CaMdr1 efflux inh inactive | CaCdr2 efflux inh inactive | Cdr1 pump inh inactive
CCOC(=O)c1nn(-c2ccccc2)c(=O)c(C#N)c1C	Efflux pump mplx 1.0 | Yeast cmpd fluor inactive | CaMdr1 efflux inh inactive | CaCdr2 efflux inh inactive | Cdr1 pump inh inactive
CCOC(=O)c1c(-c2ccc(-c3ccccc3)cc2)csc1NC(=O)CNCCN(C)C	Efflux pump mplx 2.6 (no result: ALR inh) | Yeast cmpd fluor inactive | CaMdr1 efflux inh inactive | CaCdr2 efflux inh inactive | Cdr1 pump inh inactive
COc1ccc2c(CC(=O)OCC(=O)Nc3sc4c(c3C#N)CCC(C)C4)coc2c1 (centres undefined)	none
O=C(CSc1nnc(SCc2ccc(Cl)cc2)s1)N1CCN(C(=O)c2ccco2)CC1	none (no result: ALR inh, Rce1 inhib)
COc1ccc(OC)c(NC(=O)CSc2nc3ccccc3c(=O)n2CCNC(C)=O)c1	Efflux pump mplx 0.6 | Yeast cmpd fluor inactive | CaMdr1 efflux inh inactive | CaCdr2 efflux inh inactive | Cdr1 pump inh inactive
O=C(NCc1ccco1)/C(=C/C=C\c1ccccc1)NC(=O)c1ccc(Br)o1	Efflux pump mplx 7.6 | Yeast cmpd fluor inactive | CaMdr1 efflux inh inactive | CaCdr2 efflux inh inactive | Cdr1 pump inh inactive
COCCSc1nnc(NC(=O)CS(=O)(=O)c2ccc(C)cc2)s1	none (no result: ALR inh)
CCCCCCOC(=O)C[N+](C)(C)CCOC1CC2CCC1(C)C2(C)C (centres undefined)	Efflux pump mplx 2.6 (no result: ALR inh) | Yeast cmpd fluor inactive | CaMdr1 efflux inh inactive | CaCdr2 efflux inh active | Cdr1 pump inh inactive
N#C/C(=C/c1ccc(-c2ccc(Br)cc2)o1)C(=O)NC1CCCCC1	Efflux pump mplx 1.7 | Yeast cmpd fluor inactive | CaMdr1 efflux inh inactive | CaCdr2 efflux inh inactive | Cdr1 pump inh inactive
O=S(=O)(c1cnc(Cl)c(Cl)c1)N1CCN(c2ncccn2)CC1	none
O=C(C1CCC1)N1CCc2cc(S(=O)(=O)NCc3ccccn3)ccc21	Efflux pump mplx 0.7 (no result: ALR inh) | Yeast cmpd fluor inactive | CaMdr1 efflux inh inactive | CaCdr2 efflux inh inactive | Cdr1 pump inh inactive
COc1cccc(NC(=O)C/C(C)=N/NC(=O)c2ccccc2Cl)c1	Efflux pump mplx 0.8 | Yeast cmpd fluor inactive | CaMdr1 efflux inh inactive | CaCdr2 efflux inh inactive | Cdr1 pump inh inactive
O=C(Cc1cc(=O)[nH][nH]1)N/N=C/c1ccccc1Cl	none (no result: ALR inh, Rtt109 Vps75)
CCOc1ccc(NC(=O)c2ccco2)cc1	none
Cc1nc(S(=O)(=O)Cc2ccc(Cl)cc2)nc2c1CCC2	Efflux pump mplx 1.9 | Yeast cmpd fluor inactive | CaMdr1 efflux inh inactive | CaCdr2 efflux inh inactive | Cdr1 pump inh inactive
CCCNC(=O)CS(=O)(=O)Cc1nc(-c2ccccc2C)oc1C	none
COC(=O)c1ccc2c(c1)nc(C)n2CCO	none (no result: Rtt109 Vps75)
COc1ccccc1NS(=O)(=O)c1cccc(C(=O)NCC2(N3CCCCC3)CCCCC2)c1	none (no result: ALR inh, HDAC3 inhib, Rce1 inhib, Efflux pump mplx, GRK2 inh)
O=C1C(=O)N(CC2CCCO2)C(c2ccccc2[N+](=O)[O-])/C1=C(/O)c1ccccc1 (centres undefined)	HDAC3 inhib inconclusive, Efflux pump mplx 1.4 | Yeast cmpd fluor inactive | CaMdr1 efflux inh inactive | CaCdr2 efflux inh inactive | Cdr1 pump inh inactive
O=C(NCC1CCCO1)c1cccc(NC(=O)c2ccc(Br)cc2)c1 (centres undefined)	none
COc1ccccc1NC(=O)CNc1ccc(F)c(Cl)c1	Efflux pump mplx 13.9 | Yeast cmpd fluor inactive | CaMdr1 efflux inh inactive | CaCdr2 efflux inh inactive | Cdr1 pump inh inactive
Cn1nc([N+](=O)[O-])nc1Sc1ccc(Cl)cc1	Efflux pump mplx 0.8 | Yeast cmpd fluor inactive | CaMdr1 efflux inh inactive | CaCdr2 efflux inh inactive | Cdr1 pump inh inactive
COc1cccc(C2C(C(=O)c3cc4cccc(OC)c4o3)=C(O)C(=O)N2c2cc(C)on2)c1OC (centres undefined)	none
CC(C)NC(=O)c1ccc2c3n(nc2c1)-c1ccc(Cl)cc1CO3	none
CC[C@@H]1CC=C[C@H]2[C@H]1C(=O)N(Cc1ccccc1)[C@H]2c1ccc(C(F)(F)F)cc1	none
Cc1nnc(SCc2ccc([N+](=O)[O-])cc2)o1	Efflux pump mplx 1.0 | Yeast cmpd fluor inactive | CaMdr1 efflux inh inactive | CaCdr2 efflux inh inactive | Cdr1 pump inh inactive
COc1ccc(NC(=O)CSc2nc(=O)n(CCN(C)C)c3c2CCCC3)cc1	none (no result: Rtt109 Vps75)
COc1ccccc1-c1nc(C#N)c(N2CCN(C(c3ccccc3)c3ccccc3)CC2)o1	Efflux pump mplx 0.5 | Yeast cmpd fluor inactive | CaMdr1 efflux inh inactive | CaCdr2 efflux inh inactive | Cdr1 pump inh inactive
CN(NC(=O)NN)c1ncc(C(F)(F)F)cc1Cl	none
C/C(N)=C(/C#N)C(=O)COC(=O)c1cc2c(s1)CCCC2	none (no result: Rce1 inhib)
Cc1cc(Cl)ccc1-n1c(-c2cccnc2)n[nH]c1=S	none
O=C(C1CCCCC1)N1CCCC(c2nc(-c3ccc(F)cc3)no2)C1 (centres undefined)	Efflux pump mplx 8.2 | Yeast cmpd fluor inactive | CaMdr1 efflux inh inactive | CaCdr2 efflux inh inactive | Cdr1 pump inh inactive
O=C(Cc1ccc(N2CCNC2=O)cc1)N1CCCC(Nc2ccc(F)c(F)c2)C1 (centres undefined)	none
Cc1nc(NC(=S)NC(=O)c2ccco2)sc1C(=O)N(C)C	Efflux pump mplx 5.7 | Yeast cmpd fluor inactive | CaMdr1 efflux inh inactive | CaCdr2 efflux inh inactive | Cdr1 pump inh inactive
c1ccc2nc3c(nc2c1)OCC1CCCCN31 (centres undefined)	Efflux pump mplx 0.8 | Yeast cmpd fluor inactive | CaMdr1 efflux inh inactive | CaCdr2 efflux inh inactive | Cdr1 pump inh inactive
CC(=O)OCC=C1CCC2C3CC(C)C4=CC(=O)CCC4(C)C3C(O)CC12C (centres undefined)	none (no result: ALR inh, HDAC3 inhib, Rce1 inhib, Efflux pump mplx, GRK2 inh)
Cc1c(NC(=O)C(C)OC(=O)c2cc(Cl)ccc2O)c(=O)n(-c2ccccc2)n1C (centres undefined)	none
